Measured values: the supplement of paper PMC13380429

test system: Vero E6 infected with SARS-CoV-2; test: inhibition of SARS-CoV-2 cytopathic effect; higher = more antiviral protection, active = above 15; conditions: 10000 nM; 48 h

`N[C@@H](C(=O)O)c1ccc(C(=O)O)c(O)c1` (racemic) [4-carboxy-3-hydroxyphenylglycine-(RS)] was tested. Which “inhibition of SARS-CoV-2 cytopathic effect” value (shortened to “inhibition”) did it give?
The value was -0.565% (inactive).

With `CN1c2c([nH]c(N)nc2=O)NC[C@@H]1CNc1ccc(C(=O)N[C@@H](CCC(=O)O)C(=O)O)cc1` [metafolin] as the compound, how does the “inhibition” value read?
The value was 2.93% (inactive).

Which “inhibition” value does the source give for `Nc1ncnc2c1ncn2[C@@H]1O[C@H](C[C@@H](N)CC[C@H](N)C(=O)O)[C@@H](O)[C@H]1O` [sinefungin] here?
The value was -7.24% (inactive).

How did the “inhibition” value turn out when `CCN1CCCC1CNC(=O)c1cc(S(=O)(=O)CC)c(N)cc1OC` (centres undefined) [amisulpride] was run?
The value was -1.76% (inactive).
